Compound activity as filed in PubChem BioAssay.
HepG2 viability: kills HepG2 cells in TGF-b inhibitor counter-screen; Potency, µM (top dose mostly 46.1 µM), inactives show top-dose activity change, negative = cytotoxicity, hits mostly cytotoxic; HepG2 CAGA-GFP viability, ATP luminescence, 18 h; 0.76% of 410,000 active; AID 588856
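HepG2 CAGA-GFP cells (1000/well, DMEM with 1% FBS) received compound, then TGF-beta at 500 pg/mL final, and were incubated 18 hours at 37 degrees C. Viability was read by CellTiter-Glo luminescence. Media-only wells were set as complete cell-killing and DMSO as no toxicity.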
ATXN2 expr inh: inhibitors of ATXN2 expression; HEK-293 ATXN2-luciferase reporter, luminescence, 24 h; AID 1745845; 0.72% of 360,000 active; Potency, µM (series often up to 57 µM), without a hit: top-dose activity change, negative = inhibition, actives largely listed as inhibitors; note: % is set by controls: 0 for no effect and ±100 for the full control effect; nearly all actives have a fitted effect of over 55% in size
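ATXN2-luciferase reporter cells (luciferase flanked by upstream and downstream ATXN2 gene portions) were treated 24 h at 37 °C with compounds at up to 57 uM. SteadyGlo luminescence gave expression; GF-AFC fluorescence gave viability.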
12-LOX inh: blocks human arachidonate 12S-lipoxygenase; Potency, µM (series often up to 108 µM), for inactives: at the top dose activity change, negative = inhibition, actives largely listed as inhibitors; P18054; 1.1% of 580,000 active; purified 12hLO, xylenol orange hydroperoxide absorbance; note: % is set by controls: 0 for no effect and ±100 for the full control effect
Target sequence (P18054 whole entry, looked up): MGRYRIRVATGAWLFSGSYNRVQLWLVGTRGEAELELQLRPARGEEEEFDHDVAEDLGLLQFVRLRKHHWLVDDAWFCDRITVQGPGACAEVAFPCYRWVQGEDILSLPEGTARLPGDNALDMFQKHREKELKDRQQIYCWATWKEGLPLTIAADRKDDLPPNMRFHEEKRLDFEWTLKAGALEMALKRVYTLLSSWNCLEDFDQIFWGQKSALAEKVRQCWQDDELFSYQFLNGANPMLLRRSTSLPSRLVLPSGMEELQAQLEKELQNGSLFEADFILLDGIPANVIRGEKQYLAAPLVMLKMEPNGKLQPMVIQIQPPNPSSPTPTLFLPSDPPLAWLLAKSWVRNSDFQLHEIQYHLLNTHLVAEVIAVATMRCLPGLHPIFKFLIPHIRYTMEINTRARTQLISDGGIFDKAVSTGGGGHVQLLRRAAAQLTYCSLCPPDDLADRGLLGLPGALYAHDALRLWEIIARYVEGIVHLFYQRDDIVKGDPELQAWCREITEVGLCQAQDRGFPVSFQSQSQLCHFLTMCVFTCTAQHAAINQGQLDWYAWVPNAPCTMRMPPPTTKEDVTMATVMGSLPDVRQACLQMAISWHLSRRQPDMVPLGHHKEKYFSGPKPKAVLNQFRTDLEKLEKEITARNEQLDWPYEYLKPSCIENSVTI
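Purified human 12hLO at 150 nM in 25 mM Hepes, 0.01% Triton X-100, pH 7.0, preincubated 15 min at room temperature with compound. Reaction started with 40 uM arachidonic acid, 30 min at room temperature. Hydroperoxide measured by Fe-xylenol orange, 573/405 nm absorbance ratio.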
ATXN viability: cell viability loss in ATXN counter-screen. Potency, µM (series often up to 56.7 µM), hits mostly cytotoxic. 0.49% of 400,000 active. S2 cells (HEK-293 line with an ATXN2-luciferase reporter) viability, CellTiter-Fluor protease fluorescence, 24 h; note: nearly all actives have a fitted effect of over 40% in size
TGFb inhibitor: TGF-b pathway inhibition; HepG2 CAGA-GFP TGF-b/SMAD3 reporter, GFP fluorescence, 18 h; TGF-beta stimulated, 500 pg/mL final; Potency, µM (top dose mostly 46.1 µM), inactives show top-dose activity, negative = inhibition, usual class: inhibitors; 1.2% of 410,000 active; note: % is set by controls: 0 for no effect and ±100 for the full control effect; nearly all actives have a fitted effect of over 65% in size
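Cell-based qHTS in HEPG2 carrying a CAGA-GFP Smad reporter; compounds added before 500 pg/mL final TGF-beta, 18 h incubation at 37 degrees C, GFP fluorescence quantified per cell by imaging cytometry.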
Starred values were filed as active, the others as inactive; ! = repeats disagree; [ ] = another dose, or the depositor's remark. This is a sample that favours compounds with a hit; in the whole collection about 2.7% have one here. Calls come from the whole dose curve; as a rule, active = well fitted curve in the direction sought with a large enough effect; inconclusive = small, poorly fitted or top-dose-only effect, or another doubt; inactive = no such curve, though single readings can be large; an effect the other way counts as inactive or inconclusive. Potency is the fitted concentration of half-maximal effect.

Screening COc1ccc(/C=C/C(=O)c2ccc(C#N)cc2)cc1F returned 12-LOX inh -1%.
`Cc1c(Cl)cccc1-n1c(SCC(=O)NCc2ccccc2)nc2n[nH]c(C)c2c1=N` gave HepG2 viability -60%, 12-LOX inh -12% and TGFb inhibitor 11µM*.
For Cc1cc(NC(=S)N(Cc2ccc(Cl)cc2)Cc2ccc(C(=O)O)cc2)ccc1Cl the results were HepG2 viability -29%, ATXN2 expr inh -26%, 12-LOX inh 40µM*, ATXN viability inactive and TGFb inhibitor inconclusive.
For CC(C)=CCC/C(C)=C/CC/C(C)=C/CCC1(C)CCc2cc(O)ccc2O1 (configuration not stated) the results were 12-LOX inh 7%.
For O=c1c2ccccc2sn1-c1nccs1 the results were HepG2 viability -7%, ATXN2 expr inh -4%[11.3 µM], 12-LOX inh 1.6µM*, ATXN viability inconclusive and TGFb inhibitor -21%.
Screening Cc1ccc(Cc2c(-c3ccco3)nc3ccc(Br)cn23)cc1 returned HepG2 viability -60%, ATXN2 expr inh 25%, 12-LOX inh 40µM*, ATXN viability inconclusive and TGFb inhibitor inconclusive.
Cc1c(Cl)cccc1N=Cc1ccc(C=Nc2cccc(Cl)c2C)cc1 was read as 12-LOX inh 1%.
NCC(c1ccccc1)c1c[nH]c2ccccc12 (configuration not stated) was read as HepG2 viability -44%, ATXN2 expr inh -19%, 12-LOX inh 15%, ATXN viability inactive and TGFb inhibitor inconclusive.
For Cc1nn(-c2ccccc2)c(N2CCCC2)c1/C=N/NC(=S)Nc1ccccc1C(F)(F)F the results were HepG2 viability 4%, ATXN2 expr inh -9%, 12-LOX inh 35µM*, ATXN viability inactive and TGFb inhibitor 0%.
CC(C)c1ccc(C2Sc3ccccc3NC3=C2C(=O)c2ccccc23)cc1 (configuration not stated) was read as HepG2 viability -36% and 12-LOX inh inconclusive.
O=C(CCN1CCN(c2ccccc2F)CC1)c1ccc(Br)cc1 was read as HepG2 viability 16µM*, ATXN2 expr inh 4%, ATXN viability inactive and TGFb inhibitor inconclusive.
Screening Cc1ccc(N2CC(C(=O)NCCS(=O)(=O)N3CCN(c4ccc(F)cc4)CC3)CC2=O)cc1 (configuration not stated) returned HepG2 viability 1µM*!, ATXN2 expr inh -6%, 12-LOX inh 22%, ATXN viability inactive and TGFb inhibitor 17%.
`COc1ccc(OC)c(CN2CCC(Cc3ccccc3)CC2)c1` gave HepG2 viability -25%, ATXN2 expr inh -24%, 12-LOX inh inconclusive, ATXN viability inactive and TGFb inhibitor 1%.
Screening CC(C)N(Cc1ccccc1)C(=O)c1cc2ccc3cccnc3c2[nH]1 returned HepG2 viability -38%, 12-LOX inh 11% and TGFb inhibitor 11µM*.
COc1ccc(-n2nc3cc(C)c(N)cc3n2)cc1Cl was read as HepG2 viability -3%, 12-LOX inh 8.9µM*, ATXN viability inconclusive and TGFb inhibitor -7%.
For CSc1ccc(/C=C/C(=O)c2ccc(NC(=O)c3ccccc3Cl)cc2)cc1 the results were 12-LOX inh -10%.
Screening CC1CC(C)CN(CCCNS(=O)(=O)c2cc(Br)cc3c2N(C(=O)C2CC2)CC3)C1 (configuration not stated) returned HepG2 viability 4µM*, ATXN2 expr inh -16%, 12-LOX inh -16%, ATXN viability inactive and TGFb inhibitor 11%.
`Cc1ccc(S(=O)(=O)CCC(=O)OCC(=O)c2ccc3c(c2)-c2ccccc2C3)cc1` gave 12-LOX inh 15%.
For O=C(NNC(=O)C12CCC(CC1)C2)c1ccncc1 the results were 12-LOX inh 27%.
Screening C=C(C(=O)c1ccccc1)C(c1ccccc1)C(C)C(=O)c1ccccc1 (configuration not stated) returned HepG2 viability -86%, ATXN2 expr inh -28%, 12-LOX inh 11% and TGFb inhibitor inconclusive.
Cc1cnc(Nc2nc3ccccc3o2)nc1C(=O)Nc1cccc(C(F)(F)F)c1 was read as HepG2 viability 5µM*, ATXN2 expr inh -29%, 12-LOX inh 14%, ATXN viability inactive and TGFb inhibitor inconclusive.
Cc1ccc(C(=O)/C=C/c2cccc3ccccc23)o1 was read as 12-LOX inh 16µM*.
For O=C(NCCCO)C1CC(=O)N(c2n[nH]c3cc(Br)ccc23)C1 (configuration not stated) the results were 12-LOX inh 9%.
Screening S=C(Nc1cc(Cl)cc(Cl)c1)NC1CCN(Cc2ccccc2)CC1 returned HepG2 viability 16µM*, ATXN2 expr inh inconclusive, 12-LOX inh inconclusive, ATXN viability inconclusive and TGFb inhibitor inconclusive.
For Cc1nn(CCc2nc(-c3ccccc3)cs2)c2[nH]c(=O)cc(C(F)(F)F)c12 the results were 12-LOX inh 7.1µM*.
Cc1ccc(-c2cc(C(=O)OC(C)C(=O)NC(=O)NC3CCCC3)c3ccccc3n2)o1 (configuration not stated) was read as 12-LOX inh 4µM*.
`O=C(O)C(c1c[nH]c2cc(Cl)ccc12)N1CCN(C(c2ccccc2)c2ccccc2)CC1` (configuration not stated) gave 12-LOX inh 7.9µM*.
`CCCCC(CCCCl)C(=O)Nc1ccccc1` (configuration not stated) gave HepG2 viability 20%, ATXN2 expr inh -23%[11.3 µM], 12-LOX inh -9%, ATXN viability inactive and TGFb inhibitor -6%.
COc1ccc(C(=O)NC(=S)NCc2ccccc2)cc1OC was read as HepG2 viability -2%, ATXN2 expr inh -6%, 12-LOX inh 16µM*, ATXN viability inactive and TGFb inhibitor 3%.
N/C(=N\S(=O)(=O)c1cc(C(F)(F)F)cc(C(F)(F)F)c1)c1ccncc1 was read as HepG2 viability -29%, ATXN2 expr inh -8%, 12-LOX inh 4%, ATXN viability inactive and TGFb inhibitor 5%.
Cc1oc(-c2ccccc2)nc1C(=O)NCc1ccccc1 was read as 12-LOX inh 18µM*.
`Oc1ccc(Cl)cc1C1C=C(c2ccc3c(c2)OCO3)NC(c2ccc(C(F)(F)F)cc2)N1` (configuration not stated) gave HepG2 viability -92% and TGFb inhibitor 16µM*.
`O=[N+]([O-])c1ccc(/C=C2\C=C(C(O)c3ccc([N+](=O)[O-])cc3)c3ccccc32)cc1` (configuration not stated) gave HepG2 viability -21% and TGFb inhibitor 7.1µM*.
